Source: PubChem BioAssay AID1159580 (chemical genetic matrix, 2015)
In all, about 5,500 compounds went through this assay and about 2,000 (36%) were called active. Another 18% or so got no clear call; they are omitted. Rule as the data show it: active = normalized growth mostly below about 0.91 (no sharp cut-off); inconclusive = no clear call, values can overlap the other calls; inactive = mostly above about 0.92. The list shows a part of the results.

Test: chemical genetic growth profiling, strain panel (AID 1159580);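 also: tested at 20 µM; growth read once vehicle control cultures reached saturation at 30 °C; 1 = growth at the plate median or of vehicle wells; lower values mean less growth of the strain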
Details: growth OD

Measured: normalized growth

CC(=O)Nc1ccc(OC(=O)c2ccccc2O)cc1
inactive: S. cerevisiae deletion strains, locus YJR066W, strain TOR1, stronger effect = lower value 0.929 | S. cerevisiae deletion strains, locus YKL068W, stronger effect = lower value 0.96 | S. cerevisiae deletion strains, locus YKL085W, strain MDH1 (second series), stronger effect = lower value 0.95 | S. cerevisiae deletion strains, locus YKL085W, strain MDH1, stronger effect = lower value 0.95 | S. cerevisiae deletion strains, locus YKL160W, strain elf1, stronger effect = lower value 0.978 | S. cerevisiae deletion strains, locus YKL190W, strain CNB1, stronger effect = lower value 0.987 | S. cerevisiae deletion strains, locus YKR026C, strain gcn3, stronger effect = lower value 0.965 | S. cerevisiae deletion strains, locus YKR091W, strain srl3, stronger effect = lower value 0.962 | S. cerevisiae deletion strains, locus YLL001W, strain dnm1, stronger effect = lower value 0.96 | S. cerevisiae deletion strains, locus YLL026W, stronger effect = lower value 0.978 | S. cerevisiae deletion strains, locus YLL041C, strain sdh2, stronger effect = lower value 0.995 | S. cerevisiae deletion strains, locus YLR027C, strain aat2, stronger effect = lower value 0.992 | S. cerevisiae deletion strains, locus YLR039C, strain RIC1, stronger effect = lower value 0.676 | S. cerevisiae deletion strains, locus YLR058C, strain SHM2, stronger effect = lower value 0.941 | S. cerevisiae deletion strains, locus YLR102C, strain apc9, stronger effect = lower value 0.943 | S. cerevisiae deletion strains, locus YLR113W, strain HOG1, stronger effect = lower value 0.901 | S. cerevisiae deletion strains, locus YLR258W, strain gsy2, stronger effect = lower value 0.918 | S. cerevisiae deletion strains, locus YLR262C, strain YPT6 (second series), stronger effect = lower value 0.972 | S. cerevisiae deletion strains, locus YLR262C, strain YPT6, stronger effect = lower value 0.733 | S. cerevisiae deletion strains, locus YLR268W, strain sec22, stronger effect = lower value 0.894 | S. cerevisiae deletion strains, locus YLR330W, strain CHS5, stronger effect = lower value 0.959 | S. cerevisiae deletion strains, locus YLR342W, strain FKS1 (second series), stronger effect = lower value 0.938 | S. cerevisiae deletion strains, locus YLR342W, strain FKS1, stronger effect = lower value 1.01 | S. cerevisiae deletion strains, locus YLR357W, strain rsc2, stronger effect = lower value 0.929 | S. cerevisiae deletion strains, locus YLR370C, strain arc18, stronger effect = lower value 0.934 | S. cerevisiae deletion strains, locus YLR371W, strain rom2, stronger effect = lower value 0.952 | S. cerevisiae deletion strains, locus YLR384C, strain iki3, stronger effect = lower value 1 | S. cerevisiae deletion strains, locus YML016C, strain PPZ1, stronger effect = lower value 0.977 | S. cerevisiae deletion strains, locus YML120C, strain ndi1, stronger effect = lower value 0.951 | S. cerevisiae deletion strains, locus YML124C, strain tub3, stronger effect = lower value 0.955 | S. cerevisiae deletion strains, locus YMR058W, strain fet3, stronger effect = lower value 0.939 | S. cerevisiae deletion strains, locus YMR078C, strain ctf18, stronger effect = lower value 0.935 | S. cerevisiae deletion strains, locus YMR125W, strain sto1, stronger effect = lower value 0.982 | S. cerevisiae deletion strains, locus YMR129W, stronger effect = lower value 0.989 | S. cerevisiae deletion strains, locus YMR205C, strain PFK2, stronger effect = lower value 0.967 | S. cerevisiae deletion strains, locus YMR223W, strain ubp8, stronger effect = lower value 0.938 | S. cerevisiae deletion strains, locus YMR231W, strain pep5, stronger effect = lower value 1.01 | S. cerevisiae deletion strains, locus YMR307W, strain GAS1, stronger effect = lower value 0.707 | S. cerevisiae deletion strains, locus YNL067W, strain RPL9B, stronger effect = lower value 0.897 | S. cerevisiae deletion strains, locus YNL153C, strain GIM3, stronger effect = lower value 0.936 | S. cerevisiae deletion strains, locus YNL183C, strain NPR1, stronger effect = lower value 0.858 | S. cerevisiae deletion strains, locus YNL209W, strain ssb2, stronger effect = lower value 0.95 | S. cerevisiae deletion strains, locus YNL250W, strain rad50, stronger effect = lower value 0.978 | S. cerevisiae deletion strains, locus YNL271C, strain bni1, stronger effect = lower value 0.955 | S. cerevisiae deletion strains, locus YNL298W, strain CLA4, stronger effect = lower value 0.925 | S. cerevisiae deletion strains, locus YNR049C, strain mso1, stronger effect = lower value 0.964 | S. cerevisiae deletion strains, locus YNR052C, strain pop2, stronger effect = lower value 0.98 | S. cerevisiae deletion strains, locus YOL012C, strain htz1 0.544 | S. cerevisiae deletion strains, locus YOL147C, strain pex11, stronger effect = lower value 0.943 | S. cerevisiae deletion strains, locus YOR001W, strain rrp6, stronger effect = lower value 0.962 | S. cerevisiae deletion strains, locus YOR061W, strain CKA2, stronger effect = lower value 0.967 | S. cerevisiae deletion strains, locus YOR069W, strain VPS5, stronger effect = lower value 0.985 | S. cerevisiae deletion strains, locus YOR070C, strain gyp1, stronger effect = lower value 0.932 | S. cerevisiae deletion strains, locus YOR080W, strain dia2, stronger effect = lower value 1.02 | S. cerevisiae deletion strains, locus YOR083W, strain WHI5, stronger effect = lower value 0.928 | S. cerevisiae deletion strains, locus YOR106W, strain vam3, stronger effect = lower value 0.954 | S. cerevisiae deletion strains, locus YOR136W, strain idh2, stronger effect = lower value 0.948 | S. cerevisiae deletion strains, locus YOR144C, strain elg1, stronger effect = lower value 0.947 | S. cerevisiae deletion strains, locus YOR231W, strain MKK1, stronger effect = lower value 0.909 | S. cerevisiae deletion strains, locus YOR265W, strain rbl2, stronger effect = lower value 0.987 | S. cerevisiae deletion strains, locus YOR316C, strain cot1, stronger effect = lower value 0.947 | S. cerevisiae deletion strains, locus YPL051W, strain arl3, stronger effect = lower value 0.957 | S. cerevisiae deletion strains, locus YPL106C, strain sse1, stronger effect = lower value 0.926 | S. cerevisiae deletion strains, locus YPL240C, strain hsp82, stronger effect = lower value 0.973 | S. cerevisiae deletion strains, locus YPL241C, strain CIN2, stronger effect = lower value 0.977 | S. cerevisiae deletion strains, locus YPL256C, strain CLN2, stronger effect = lower value 0.881 | S. cerevisiae deletion strains, locus YPR119W, strain clb2, stronger effect = lower value 0.941 | S. cerevisiae deletion strains, locus YPR141C, strain kar3, stronger effect = lower value 0.967 | S. cerevisiae deletion strains, locus YPR163C, strain tif3, stronger effect = lower value 0.931 | S. cerevisiae deletion strains, locus YPR167C, strain met16, stronger effect = lower value 0.94 | S. cerevisiae deletion strains, strain wtn01, stronger effect = lower value 0.915 | S. cerevisiae strains, strain wild type, stronger effect = lower value 0.952
active: S. cerevisiae deletion strains, locus YJR075W, strain HOC1, stronger effect = lower value 0.85 | S. cerevisiae deletion strains, locus YKL009W, strain mrt4, stronger effect = lower value 0.848 | S. cerevisiae deletion strains, locus YKR001C, strain vps1, stronger effect = lower value 0.794 | S. cerevisiae deletion strains, locus YLR221C, strain rsa3, stronger effect = lower value 0.871 | S. cerevisiae deletion strains, locus YLR320W, strain mms22, stronger effect = lower value 0.832 | S. cerevisiae deletion strains, locus YLR418C, strain cdc73, stronger effect = lower value 0.682 | S. cerevisiae deletion strains, locus YML032C, strain rad52, stronger effect = lower value 0.897 | S. cerevisiae deletion strains, locus YNL071W, strain lat1, stronger effect = lower value 0.809 | S. cerevisiae deletion strains, locus YNL233W, strain BNI4, stronger effect = lower value 0.832 | S. cerevisiae deletion strains, locus YNL248C, strain rpa49, stronger effect = lower value 0.862 | S. cerevisiae deletion strains, locus YNL307C, strain MCK1, stronger effect = lower value 0.576 | S. cerevisiae deletion strains, locus YNL322C, strain KRE1 (second series), stronger effect = lower value 0.888 | S. cerevisiae deletion strains, locus YOL006C, strain TOP1, stronger effect = lower value 0.463 | S. cerevisiae deletion strains, locus YOR184W, strain ser1, stronger effect = lower value 0.756 | S. cerevisiae deletion strains, locus YOR270C, strain vph1, stronger effect = lower value 0.635 | S. cerevisiae deletion strains, locus YOR290C, strain snf2, stronger effect = lower value 0.857 | S. cerevisiae deletion strains, locus YPL078C, strain atp4, stronger effect = lower value 0.83
